Experimental data: the supplement of paper PMC11732987, “Enantioselective OTUD7B fragment discovery through chemoproteomics screening and high-throughput optimisation” (Communications Chemistry, 2025)

How the values were obtained:
Assay in all cases: log2 ratio of Biotin-Ahx-Ub-VS probe labelling (fragment/DMSO); higher = less target engagement (more negative = stronger competition), active = hit call of the paper (q ≤ 0.05, log2 ratio ≤ -1)
Settings in all cases: compound concentration: 200 uM; treatment time: 3 h
[1] = target: T1, ALG13 (UniProt Q9NP73)
T1 sequence (whole entry): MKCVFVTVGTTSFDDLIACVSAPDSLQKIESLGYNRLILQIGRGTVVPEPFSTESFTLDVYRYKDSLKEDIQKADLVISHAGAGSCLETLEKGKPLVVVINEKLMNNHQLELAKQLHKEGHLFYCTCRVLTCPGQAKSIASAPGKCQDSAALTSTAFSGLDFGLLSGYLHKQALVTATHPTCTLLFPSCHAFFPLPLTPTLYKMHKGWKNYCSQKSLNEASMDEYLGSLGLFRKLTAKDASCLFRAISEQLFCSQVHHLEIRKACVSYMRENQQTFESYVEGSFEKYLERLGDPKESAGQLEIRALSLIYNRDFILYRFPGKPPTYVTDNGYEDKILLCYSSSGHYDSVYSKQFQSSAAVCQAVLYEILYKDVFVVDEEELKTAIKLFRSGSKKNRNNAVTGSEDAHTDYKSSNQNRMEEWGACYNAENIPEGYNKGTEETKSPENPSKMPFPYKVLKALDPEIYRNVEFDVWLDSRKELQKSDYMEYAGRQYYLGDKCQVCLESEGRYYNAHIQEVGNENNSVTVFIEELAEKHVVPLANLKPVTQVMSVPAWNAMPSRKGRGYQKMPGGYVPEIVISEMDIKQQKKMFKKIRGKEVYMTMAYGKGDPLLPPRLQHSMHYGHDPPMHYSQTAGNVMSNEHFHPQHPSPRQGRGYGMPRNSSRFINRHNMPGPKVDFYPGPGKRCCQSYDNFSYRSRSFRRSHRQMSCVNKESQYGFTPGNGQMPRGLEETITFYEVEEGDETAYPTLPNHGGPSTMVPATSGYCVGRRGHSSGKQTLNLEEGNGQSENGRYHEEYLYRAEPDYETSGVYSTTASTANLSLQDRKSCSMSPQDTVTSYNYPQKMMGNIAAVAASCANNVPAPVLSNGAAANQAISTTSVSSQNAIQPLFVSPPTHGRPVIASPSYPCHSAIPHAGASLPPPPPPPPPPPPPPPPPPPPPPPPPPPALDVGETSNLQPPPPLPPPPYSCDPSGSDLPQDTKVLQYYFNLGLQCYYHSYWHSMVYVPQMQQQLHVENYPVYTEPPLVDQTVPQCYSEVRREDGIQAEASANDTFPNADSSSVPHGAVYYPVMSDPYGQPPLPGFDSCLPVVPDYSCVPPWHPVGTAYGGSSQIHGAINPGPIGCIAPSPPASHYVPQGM
Summary of the method: (§1)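 Fragment (200 µM) or vehicle was incubated for 3 h with triplicate HEK293T lysate samples of 495 µg, which were then treated with Biotin-Ahx-Ub-VS at 0.5 µM final for 1 h. Labelled DUBs were enriched on NeutrAvidin, digested with LysC and trypsin, and analysed by diaPASEF LC-MS/MS. Values are average log2 fragment/vehicle ratios from an unpaired t-test on global-median-normalised Spectronaut label-free quantities, using proteins with ≥2 unique peptides.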

[2] = target: ATXN3 (UniProt P54252)
Chain of ATXN3 (P54252 whole entry): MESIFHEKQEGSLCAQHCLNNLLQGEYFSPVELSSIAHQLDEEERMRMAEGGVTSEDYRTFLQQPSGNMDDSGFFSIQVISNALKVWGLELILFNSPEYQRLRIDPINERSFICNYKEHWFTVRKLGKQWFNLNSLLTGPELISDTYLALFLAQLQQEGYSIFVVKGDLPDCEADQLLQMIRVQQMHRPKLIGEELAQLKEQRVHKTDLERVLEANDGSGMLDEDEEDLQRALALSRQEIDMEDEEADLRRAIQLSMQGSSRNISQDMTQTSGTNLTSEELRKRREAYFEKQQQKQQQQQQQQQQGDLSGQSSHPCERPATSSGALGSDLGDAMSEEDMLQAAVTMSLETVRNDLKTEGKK
Summary of the method: as §1

[3] = target: T2, BAP1 (UniProt Q92560)
T2 sequence (whole entry): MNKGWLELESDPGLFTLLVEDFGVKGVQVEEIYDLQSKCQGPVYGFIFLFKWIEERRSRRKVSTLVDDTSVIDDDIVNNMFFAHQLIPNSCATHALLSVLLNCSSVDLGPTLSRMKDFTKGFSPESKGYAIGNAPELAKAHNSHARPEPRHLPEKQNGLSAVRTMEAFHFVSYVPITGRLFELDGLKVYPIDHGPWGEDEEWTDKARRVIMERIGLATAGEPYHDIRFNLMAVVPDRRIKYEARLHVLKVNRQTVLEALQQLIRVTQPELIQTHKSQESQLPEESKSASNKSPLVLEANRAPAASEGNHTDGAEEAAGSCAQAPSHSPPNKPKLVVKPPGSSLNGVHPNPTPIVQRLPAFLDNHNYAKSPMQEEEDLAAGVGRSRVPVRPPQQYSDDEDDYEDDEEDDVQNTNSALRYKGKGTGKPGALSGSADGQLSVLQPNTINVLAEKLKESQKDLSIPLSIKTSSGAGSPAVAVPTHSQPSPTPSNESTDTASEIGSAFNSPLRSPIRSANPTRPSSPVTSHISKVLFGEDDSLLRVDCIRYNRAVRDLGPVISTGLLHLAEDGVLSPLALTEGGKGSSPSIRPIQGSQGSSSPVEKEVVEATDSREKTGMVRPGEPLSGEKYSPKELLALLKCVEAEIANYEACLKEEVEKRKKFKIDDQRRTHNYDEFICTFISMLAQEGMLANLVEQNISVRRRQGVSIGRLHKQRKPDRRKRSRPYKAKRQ
Summary of the method: as §1

[4] = target: EIF3F (UniProt O00303)
Chain of EIF3F (O00303 whole entry): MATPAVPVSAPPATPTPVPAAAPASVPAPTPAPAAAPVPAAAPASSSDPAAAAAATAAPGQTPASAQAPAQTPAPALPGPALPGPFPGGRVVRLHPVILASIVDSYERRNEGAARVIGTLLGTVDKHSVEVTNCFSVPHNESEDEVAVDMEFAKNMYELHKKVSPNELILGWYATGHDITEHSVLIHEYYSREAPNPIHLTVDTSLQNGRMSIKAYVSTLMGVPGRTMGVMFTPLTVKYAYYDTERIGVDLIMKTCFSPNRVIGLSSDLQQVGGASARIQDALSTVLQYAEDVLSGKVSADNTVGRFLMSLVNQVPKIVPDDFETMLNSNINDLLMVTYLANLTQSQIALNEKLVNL
Summary of the method: as §1

[5] = target: EIF3H (UniProt O15372)
Chain of EIF3H (O15372 whole entry): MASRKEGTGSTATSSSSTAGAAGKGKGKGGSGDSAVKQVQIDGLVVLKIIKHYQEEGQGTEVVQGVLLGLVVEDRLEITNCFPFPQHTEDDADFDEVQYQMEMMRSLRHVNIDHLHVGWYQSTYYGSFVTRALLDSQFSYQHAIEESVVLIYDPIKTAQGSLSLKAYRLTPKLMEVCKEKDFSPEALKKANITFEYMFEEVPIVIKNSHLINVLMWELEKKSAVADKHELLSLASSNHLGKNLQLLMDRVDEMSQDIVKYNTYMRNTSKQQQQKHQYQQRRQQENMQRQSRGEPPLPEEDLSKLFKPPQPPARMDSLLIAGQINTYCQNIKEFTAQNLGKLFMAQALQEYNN
Summary of the method: as §1

[6] = target: T3, FAM105A (UniProt Q9NUU6)
T3 sequence (whole entry): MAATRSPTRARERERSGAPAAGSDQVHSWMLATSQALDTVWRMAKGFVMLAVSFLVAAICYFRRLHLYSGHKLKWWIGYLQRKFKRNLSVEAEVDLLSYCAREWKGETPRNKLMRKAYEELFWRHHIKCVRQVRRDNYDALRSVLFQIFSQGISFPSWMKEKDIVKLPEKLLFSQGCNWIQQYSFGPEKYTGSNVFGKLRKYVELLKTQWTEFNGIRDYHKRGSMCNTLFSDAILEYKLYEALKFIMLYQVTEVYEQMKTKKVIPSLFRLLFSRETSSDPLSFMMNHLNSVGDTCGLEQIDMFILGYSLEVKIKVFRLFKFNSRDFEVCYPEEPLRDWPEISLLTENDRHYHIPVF
Summary of the method: as §1

[7] = target: OTUB1 (UniProt Q96FW1)
Chain of OTUB1 (Q96FW1 whole entry): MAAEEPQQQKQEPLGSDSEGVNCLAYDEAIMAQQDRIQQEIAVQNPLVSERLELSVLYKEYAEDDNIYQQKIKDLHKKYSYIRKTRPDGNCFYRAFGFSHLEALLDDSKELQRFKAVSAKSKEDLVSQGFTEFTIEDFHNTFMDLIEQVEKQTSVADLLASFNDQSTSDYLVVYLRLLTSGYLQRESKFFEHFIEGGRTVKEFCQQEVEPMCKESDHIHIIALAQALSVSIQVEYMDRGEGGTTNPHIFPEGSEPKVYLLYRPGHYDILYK
Summary of the method: as §1

[8] = target: T4, OTUD4 (UniProt Q01804)
T4 sequence (whole entry): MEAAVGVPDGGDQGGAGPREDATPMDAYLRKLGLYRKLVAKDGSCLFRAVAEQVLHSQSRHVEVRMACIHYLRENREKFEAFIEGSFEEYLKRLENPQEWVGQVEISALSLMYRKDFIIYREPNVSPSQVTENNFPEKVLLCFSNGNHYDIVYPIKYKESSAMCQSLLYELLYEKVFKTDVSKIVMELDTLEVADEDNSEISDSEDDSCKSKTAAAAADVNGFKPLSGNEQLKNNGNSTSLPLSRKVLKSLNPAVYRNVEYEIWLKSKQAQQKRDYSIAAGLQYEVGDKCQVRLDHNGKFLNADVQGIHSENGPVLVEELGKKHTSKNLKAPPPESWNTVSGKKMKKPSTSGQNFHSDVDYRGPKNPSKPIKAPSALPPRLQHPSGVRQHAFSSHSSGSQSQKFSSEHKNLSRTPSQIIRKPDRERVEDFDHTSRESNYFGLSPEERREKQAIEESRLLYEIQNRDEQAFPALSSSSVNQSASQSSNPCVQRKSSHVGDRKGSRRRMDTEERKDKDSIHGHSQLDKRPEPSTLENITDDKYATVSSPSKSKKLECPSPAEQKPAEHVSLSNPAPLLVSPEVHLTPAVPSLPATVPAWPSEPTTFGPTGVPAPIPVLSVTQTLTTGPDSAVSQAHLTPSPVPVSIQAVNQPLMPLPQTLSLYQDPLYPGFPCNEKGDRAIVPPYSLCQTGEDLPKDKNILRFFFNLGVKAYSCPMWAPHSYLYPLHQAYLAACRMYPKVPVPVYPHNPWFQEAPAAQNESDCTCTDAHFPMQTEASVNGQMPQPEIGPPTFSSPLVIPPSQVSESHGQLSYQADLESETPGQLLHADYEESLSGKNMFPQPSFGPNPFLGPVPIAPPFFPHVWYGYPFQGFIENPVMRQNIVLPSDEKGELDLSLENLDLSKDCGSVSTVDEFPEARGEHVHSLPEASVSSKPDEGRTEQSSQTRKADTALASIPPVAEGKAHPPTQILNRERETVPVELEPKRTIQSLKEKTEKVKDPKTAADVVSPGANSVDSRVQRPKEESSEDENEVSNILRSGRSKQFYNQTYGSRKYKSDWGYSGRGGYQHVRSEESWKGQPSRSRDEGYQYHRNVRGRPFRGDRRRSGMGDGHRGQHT
Summary of the method: as §1

[9] = target: T5, OTUD5 (UniProt Q96G74)
T5 sequence (whole entry): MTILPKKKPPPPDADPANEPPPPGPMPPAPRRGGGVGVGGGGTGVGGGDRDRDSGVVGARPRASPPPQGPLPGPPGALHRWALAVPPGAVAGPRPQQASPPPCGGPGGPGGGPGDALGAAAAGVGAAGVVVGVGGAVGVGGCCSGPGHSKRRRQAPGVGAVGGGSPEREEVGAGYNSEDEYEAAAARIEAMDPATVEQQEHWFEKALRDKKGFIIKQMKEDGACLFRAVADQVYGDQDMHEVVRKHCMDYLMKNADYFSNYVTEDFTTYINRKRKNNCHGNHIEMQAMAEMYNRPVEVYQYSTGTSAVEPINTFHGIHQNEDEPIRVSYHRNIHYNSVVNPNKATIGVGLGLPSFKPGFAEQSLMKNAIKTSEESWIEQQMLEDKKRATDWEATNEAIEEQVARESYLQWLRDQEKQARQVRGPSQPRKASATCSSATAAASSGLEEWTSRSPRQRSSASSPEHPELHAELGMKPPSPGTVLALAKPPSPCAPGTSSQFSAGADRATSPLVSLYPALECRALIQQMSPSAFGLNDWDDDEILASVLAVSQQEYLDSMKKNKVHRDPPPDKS
Summary of the method: as §1

Measured: log2 ratio of Biotin-Ahx-Ub-VS probe labelling

O=C(CCl)NC1CCOc2ccccc21 (centres undefined)
inactive: [1] -0.044 | [2] -0.806 | [4] -0.349 | [5] 0.199 | [6] 0.29 | [7] -0.321 | [9] -0.73
active: [3] -2.55 | [8] -2.03
